Results reported in article PMC12136788.
In all, about 5,800 sequences were measured (“enrichment r”: median about 0.68, highest 2% from about 11 on). The list is a sample of the results.

T1: UNK ZnF1-6 (called full-length) (human, UniProt Q9C0B0 30-357)
T1 sequence: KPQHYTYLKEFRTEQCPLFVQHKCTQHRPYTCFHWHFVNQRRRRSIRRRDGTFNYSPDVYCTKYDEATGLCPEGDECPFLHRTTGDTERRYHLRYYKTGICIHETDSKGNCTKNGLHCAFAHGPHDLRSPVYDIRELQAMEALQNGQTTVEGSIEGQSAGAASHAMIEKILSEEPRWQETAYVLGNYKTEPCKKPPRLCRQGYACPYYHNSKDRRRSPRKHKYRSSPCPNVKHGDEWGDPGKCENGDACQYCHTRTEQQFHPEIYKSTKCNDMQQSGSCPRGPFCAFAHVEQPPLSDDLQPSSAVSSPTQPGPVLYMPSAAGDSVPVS

B1: chr17:82078764:82078865:-|3pUTR|ENSG00000169710|msi1_unk|FALSE|overlapping (ssRNA)
RNA: GGGAGUUCUACAGUCCGACGAUCCCGUGGGGUCUGCGCUUGGUCUUUCUGUGCUUGGAUUUGCAUAUUUAUUGCAUUGCUGGUAGAGACCCCCAGGCCUGUCCACCCUGCCAAGACUCCUCAGGCAGCGUGUGGGUCCCGCACCAACAGAGGAUUGAGCAUCA
B2: ENSG00000136451:be:win_1451|CDS_3pUTR|ENSG00000136451|bound_else_gene|NA|bound_elsewhere_windowed (ssRNA)
RNA: GGGAGUUCUACAGUCCGACGAUCCUCCAAUGAAUCUACCCACACCUAUGACAUUAGCCGCCCCUCUCAAUAUAGCAAUGAGACCUGUAGAGAGCAUGCCUUUCUUGCCCCAAGCUUUGCCUACAUCACCGCCUUGGUAAACAGCAACAGAGGAUUGAGCAUCA
B3: chr5:173316791:173316892:-|3pUTR|ENSG00000113739|msi1|FALSE|unique (ssRNA)
RNA: GGGAGUUCUACAGUCCGACGAUCGGAAACCUUAUACCCAGAGGAAAAUACACACCUGGGGAGUACAUUUGACAAAUUUCCCUUAGGAUUUCGUUAUCUCACCUUGACCCUCAGCCAAGAUUGGUAAAGCUGCGUCCUGGCGAUCAACAGAGGAUUGAGCAUCA
B4: ENSG00000064393:stop:overlap|stop_codon|ENSG00000064393|stop_codon|NA|stop_codon (ssRNA)
RNA: GGGAGUUCUACAGUCCGACGAUCUCUCCCUGGAGAGUGGUUUUCCUGCUUUUCUGCUGCUAGAAAUGUUGCUGUAUGGGAGCUAGUACAAUAGAAAGUGCCCAGUGACUGCAGGCGACCCUUACCGAGGAUUUUAUUCAAGUACAACAGAGGAUUGAGCAUCA
B5: ENSG00000198589:be:win_4201|CDS|ENSG00000198589|bound_else_gene|NA|bound_elsewhere_windowed (ssRNA)
RNA: GGGAGUUCUACAGUCCGACGAUCGAAGCCUCUGUGACAUUUUUGCAGAGGCUAAUUAGCCUUGUGGAUGUGCUUAUAUUUGCAAGUUCUCUUGGCUUUACUGAAAUUGAAGCUGAAAAAAGUAUGUCAUCUGGAGGAAUUUUGCAACAGAGGAUUGAGCAUCA
B6: chr9:37126384:37126485:+|CDS|ENSG00000147905|unk|total|mutant (ssRNA)
RNA: GGGAGUUCUACAGUCCGACGAUCUAUCGAGAUGAGUCAUCCCGUGAACUGAGUGUUGACCGUGAGGUGGAAUUUCAACUCUACCGCCAAAUUCAUUAUGCCCAAGAUCUUGAUGAUGUCAUCAGGGAGGAAGAGCAUGAAGAACAACAGAGGAUUGAGCAUCA
B7: chr15:52550718:52550819:-|3pUTR|ENSG00000128989|msi1|total|mutant (ssRNA)
RNA: GGGAGUUCUACAGUCCGACGAUCUUUAUAUAAACUUUUUAAAUGCCGAAACUUUUUACUUCCACACUCAGUUUUGGAGACCCCCGAAUAAAAGGCUUCAAUACUCUGCAUUCCAUGCCCUCUGCCACCUGCUUUUUUUUCCCCCAACAGAGGAUUGAGCAUCA
B8: ENSG00000066084:stop:overlap|stop_codon|ENSG00000066084|stop_codon|NA|stop_codon (ssRNA)
RNA: GGGAGUUCUACAGUCCGACGAUCACUGGCAGCCACACAUCUCACCUGCUGGGACAGAACCGGCAUACAUUGAGGGGAAACAAUAGUAAAUGUCUUAGACUUUAAGAAGGAUGCUGGGCUGUGGCACGGCAUGUUUGCGAAUGUCAACAGAGGAUUGAGCAUCA
B9: chrX:150470157:150470258:+|CDS|ENSG00000013619|unk|FALSE|unique (ssRNA)
RNA: GGGAGUUCUACAGUCCGACGAUCUCCAAAUGAGCUAGAUCUUGAGAAGAUACUGGGGACGAAGCCAGAAGAGCCACUGGUUUUAGAUCAUCCCCAGGCAACCCUAAGCACAACUCCCAAGCCUUCGGUUCAGAUGUCACACUUCAACAGAGGAUUGAGCAUCA
B10: chr8:102207567:102207681:-|3pUTR|ENSG00000048392|unk|total|mutant (ssRNA)
RNA: GGGAGUUCUACAGUCCGACGAUCUAUUAAUUGCAAUGAUGUUGUAAUAAAAUACUCUCAUUUCCUUAAAAUAAUUGUGAUUCCCGGUCCCCGGAUCCCGAAUCCGAUCUUUGUAUUUUUAAUGCUCCGGGGAAGAAUAUAAGUCAACAGAGGAUUGAGCAUCA
B11: ENSG00000142634:stop:overlap|stop_codon|ENSG00000142634|stop_codon|NA|stop_codon (ssRNA)
RNA: GGGAGUUCUACAGUCCGACGAUCAGGCGGAGGAGAUGAAGCAGCGGAAAGCGGCCUUCAAGGAGCUGCAGUCCACCUUUAAGUAGCGGGGGCUGCAGCCGACCGCCCUGCUCCGGCCCCAGUGUGGUGGGCGAGGGUGGCGCACAACAGAGGAUUGAGCAUCA
B12: ENSG00000100154:stop:overlap|stop_codon|ENSG00000100154|stop_codon|NA|stop_codon (ssRNA)
RNA: GGGAGUUCUACAGUCCGACGAUCAGCCAGUGAAGGCAGGUGACACUUACCUCCACCAGGUGAUGCAGGCUGUGGUGAUAAACUAGAGUGUGAAGAGCUCAGAGUGCAGCCUCUGGCCUUGCCACUCACAAGCUGUAGGACACUCAACAGAGGAUUGAGCAUCA
B13: chr18:33333173:33333394:-|CDS|ENSG00000166960|control|control|control (ssRNA)
RNA: GGGAGUUCUACAGUCCGACGAUCACAUUUUGAAAAACAAAAGACAGAGUUAGAAGAAGCAAAUGCAAAGAUUCAAGCAGACAUAGACUACAUGAAUGAACAUGGCCCUCUACUGGACUCUAAGCAGAAUCAGGAACUUCAAGACAACAGAGGAUUGAGCAUCA
B14: chr3:142163631:142163732:-|3pUTR|ENSG00000175066|unk|total|mutant (ssRNA)
RNA: GGGAGUUCUACAGUCCGACGAUCCCCAAAGUGCUGGGAUUGCAGCCGUGAACCACUGCACCCAGCCAAUGGGUGUAAUUUCACCGGAAAUAAUUCUUUUUGUCAGAAUGUACUGAAUUGUAAUAUUAAUACCUGAAAAUUUGUCAACAGAGGAUUGAGCAUCA
B15: ENSG00000101596:stop:overlap|stop_codon|ENSG00000101596|stop_codon|NA|stop_codon (ssRNA)
RNA: GGGAGUUCUACAGUCCGACGAUCUUAGUUGUAAUAAAAUAAAAGAUAAUGACAAAGAAGAUGGCUGCUUCUAUUUCAGGUUAUAGUUGAAGUCCUGCCUAAUCAACCUGUGAAGUUAGUACCUAAAAUUAAACCACCUACACCCAACAGAGGAUUGAGCAUCA
B16: chr20:18487131:18487232:-|3pUTR|ENSG00000089050|msi1|FALSE|unique (ssRNA)
RNA: GGGAGUUCUACAGUCCGACGAUCAAAUAUAGUAACCAGUAACCACAGCUAGCUGUAAAAUUGAAAAUUCAGUUCAGUCAAACUAGCCAUAUUUCAAGUGCUCAACAGCCACUGGUGGCUAUUGGUUACCUUACUGACCAGCCACAACAGAGGAUUGAGCAUCA
B17: chr9:34635388:34635489:-|3pUTR|ENSG00000147955|msi1|total|mutant (ssRNA)
RNA: GGGAGUUCUACAGUCCGACGAUCGGGAUAUCCAUGCUUAUGUAUCCAAACACAGAGACCCAUGGGAACAAAUGAGACACAUACCGAUACUGAGACCUGUGUGUACAGCCGGACCAUGCACUCACACCCAUCUGGAGAGGGAGCCAACAGAGGAUUGAGCAUCA
B18: chr1:16124655:16124788:-|3pUTR|ENSG00000142627|msi1|total|mutant (ssRNA)
RNA: GGGAGUUCUACAGUCCGACGAUCAGACUGUGAACUUGACUGGGUGAGACCCAAAGCGGUCCCUGUCCCUCCCGUGCCUUCUUCCGACCCUCGGGCCCCAUCCUCAUCCCUGACUGGCCAAACCCUUGCUUUCCUGGGCCUUUGCAACAGAGGAUUGAGCAUCA
B19: ENSG00000070961:be:win_2401|CDS|ENSG00000070961|bound_else_gene|NA|bound_elsewhere_windowed (ssRNA)
RNA: GGGAGUUCUACAGUCCGACGAUCGAUGGCCCAGCACUAAAGAAAGCAGAUGUUGGAUUUGCAAUGGGUAUUGCUGGAACUGAUGUAGCUAAAGAAGCAUCCGAUAUUAUUCUCACAGAUGACAACUUUACAAGCAUUGUUAAACAACAGAGGAUUGAGCAUCA
B20: chr1:6592219:6592320:-|3pUTR|ENSG00000162413|unk|total|mutant (ssRNA)
RNA: GGGAGUUCUACAGUCCGACGAUCCCCAAAGCCGCCUUGGCUUGAGUUUUUGUCCUUGCCUCCUUUUCCGAGAAGAGGGCAUUCCGACUGCAUUUUCCUGGUUAAAGAAGGUUAAAGCAAAUGUUUAUUGCCUUUUCCCGUGAACAACAGAGGAUUGAGCAUCA
B21: ENSG00000168297:stop:overlap|stop_codon|ENSG00000168297|stop_codon|NA|stop_codon (ssRNA)
RNA: GGGAGUUCUACAGUCCGACGAUCCUGGGGCCAGCUCACCUCUCACGUCCCCGUCAUCGCCAACUCCACCCUCUACAUCAGGUUAGUGAUGGAGUAAAGUGACAUGCCACCUUCCUGUCCGCCAACAGGAGGAGCGGGCUGUGCCAACAGAGGAUUGAGCAUCA
B22: chr22:40826605:40826706:-|CDS|ENSG00000100380|unk|total|mutant (ssRNA)
RNA: GGGAGUUCUACAGUCCGACGAUCCACCAAAUUACAGGUCUAAAUAAGAGAUGGAAUUCCGGAUAAUAAACUUACUGACCCAGCCGGACACUUUUUAAAUACUAAUGAACCCUUUCUUUUCAGGAUCCAGAAGUUAUGGUGGCUCAACAGAGGAUUGAGCAUCA

What follows are binders tested against T1, UNK ZnF1-6 (called full-length) (assay: nsRBNS (natural sequence RNA bind-n-seq); RBNS binding buffer (assumed for nsRBNS): 25 mM Tris pH 7.5, 150 mM KCl, 3 mM MgCl2, 0.01% Triton X-100, 500 ug/ml BSA, 20 U/ml SUPERase-In, 4 C; UNK is unkempt and MSI1 is Musashi-1; names of the RNAs are library labels; protein concentration not given here; high values mean tight binding).
In the case of B1, the binding signal is reported as 0.749 enrichment R. B2 gave a binding signal of 1.48 enrichment R. For B3, the binding signal was 0.601 enrichment R. B4 showed a binding signal of 0.569 enrichment R. Work on B5 yielded a binding signal of 0.355 enrichment R. With B6 the binding signal was 0.413 enrichment R. In the case of B7, the binding signal is reported as 1.03 enrichment R. Work on B8 yielded a binding signal of 1.59 enrichment R. In the case of B9, the binding signal is reported as 0.539 enrichment R. B10 showed a binding signal of 0.334 enrichment R. B11 showed a binding signal of 1.43 enrichment R. B12 was tested, and the binding signal was 0.552 enrichment R. B13 showed a binding signal of 0.467 enrichment R. Binder B14 has a binding signal of 0.381 enrichment R. B15 showed a binding signal of 1.46 enrichment R. With B16 the binding signal was 0.375 enrichment R. With B17 the binding signal was 0.886 enrichment R. B18 showed a binding signal of 1.06 enrichment R. For B19, the binding signal was 0.531 enrichment R. B20 was tested, and the binding signal was 0.414 enrichment R. B21 was tested, and the binding signal was 1.05 enrichment R. Work on B22 yielded a binding signal of 0.405 enrichment R.
